The values below come from PubChem BioAssay AID485341 (National Center for Advancing Translational Sciences (NCATS), 2010).

The structures appear in SMILES notation. Hit rate of the full screen: of about 330,000 compounds, about 1,700 (0.52%) were called active. The list comes from a sample in which actives are over-represented; it also holds similar structures and randomly drawn compounds. Values without a mark were called inactive. The call rests on the fitted dose curve; in most records, active means well fitted inhibition curve with a large enough effect; inconclusive means small, poorly fitted or top-dose-only effect; inactive means no such curve, though single readings can be large or run the other way.
Potency means the concentration at half of the fitted maximal effect.

For this assay, the target named is Beta-lactamase (Escherichia coli (strain K12)) (UniProt P00811). The assay is described as follows: qHTS Inhibitors of AmpC Beta-Lactamase (assay without detergent). Further: nearly all actives have a fitted effect of over 20% in size. To be noted: AmpC nitrocefin hydrolysis, absorbance 480 nm, 0.0001% Triton; series mostly up to 57.1 µM; activity change, negative = inhibition: at the top concentration. The method, then: NIH Molecular Libraries Probe Production Network [MLPCN] NIH Chemical Genomics Center [NCGC] Assay Provider: Professor Brian Shoichet, UCSF Assay Overview: This aggregation profiling approach exploits the sensitivity of aggregate formation to detergent. Inhibition of b-lactamase is measured in the presence and absence of 0.01% Triton X-100. This particular assay had the prescence of 0.01% Triton X-100. See Pubchem assay "Promiscuous and Specific Inhibitors of AmpC Beta-Lactamase (assay without detergent)" for related screen. Compounds that inhibit only in the absence of detergent are considered likely promiscuous aggregators. A screen of 1,030 compounds was performed in Brian Shoichet's lab in 96-well format. AmpC activity was measured by following the absorbance at 480 nm. Nitrocefin is a chromogenic substrate: while nitrocefin is yellow (lmax 390 nm), the product of its hydrolysis is red (lmax 486 nm, 17,000 M-1). AmpC beta lactamase was provided by Shoichet Lab, UCSF.
Chain of Beta-lactamase (Escherichia coli (strain K12)) (P00811 whole entry, looked up): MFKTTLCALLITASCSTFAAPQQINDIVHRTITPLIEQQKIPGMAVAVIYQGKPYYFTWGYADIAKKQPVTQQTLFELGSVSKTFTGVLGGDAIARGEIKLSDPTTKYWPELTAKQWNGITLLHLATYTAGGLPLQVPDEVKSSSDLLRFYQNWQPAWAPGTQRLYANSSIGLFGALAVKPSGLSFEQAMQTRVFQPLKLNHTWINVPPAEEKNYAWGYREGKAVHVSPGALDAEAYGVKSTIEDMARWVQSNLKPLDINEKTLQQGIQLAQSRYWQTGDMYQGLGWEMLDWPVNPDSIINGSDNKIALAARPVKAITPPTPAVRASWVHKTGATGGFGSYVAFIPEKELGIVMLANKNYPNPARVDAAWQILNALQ
Buffer: 20 mM phosphate buffer, pH 7.0 Triton X-100: No Detergent screen: 0.0001%, Detergent screen: 0.01%. Reagents/Controls: Buffer in columns 3 and 4 as negative control (no enzyme). 5.3 nM AmpC in columns 1, 2, 5-48. Titration of UCSF compound 9 control (from 10 mM, then 1:2) pin-transferred to column 2. Column 1 is neutral (100% activity). Assay Steps: Six uL of reagents were dispensed to 1536-well Greiner black clear bottom plates. Compounds and controls (23 nL) were transferred via Kalypsys PinTool. The plates were incubated for 15 min at room temperature, and then 2 uL of 800 uM solution of nitrocefin was added to start the reaction. The plates were immediately transferred to and read every 20 seconds for 4 min on ViewLux (Perkin-Elmer) High-throughput CCD imager using 480 nm absorbance protocol. During dispense, reagent bottles were kept submerged into 4 deg C water bath. Keywords: NIH Roadmap, MLSCN, MLI, MLSMR, qHTS, NCGC, AmpC Beta-Lactamase, Aggregation
As for `O=C(Cn1nc(Cc2cccnc2)c2ccccc2c1=O)NCC1COc2ccccc2O1` (stereo not given), the “activity change, negative = inhibition” value was 9.49%.

As to `COc1ccc(CNC(=O)CN2C(=O)NC3(CCCc4sccc43)C2=O)cc1` (stereo not given), the “activity change, negative = inhibition” value was -9.03%.

On to `CCCNS(=O)(=O)c1ccc(CCC(=O)N2CCCC2)cc1`, for which the “activity change, negative = inhibition” value is -3.42%.

As for `COCCNC(=O)Cn1cc2c(n1)CCCCC2`, the “activity change, negative = inhibition” value is 0.855%.

Turning to `Cc1ccc(S(=O)(=O)N(CC(=O)NCc2ccco2)c2ccccc2C)cc1`, the “activity change, negative = inhibition” value is -17%.

As to `C=CS(=O)c1sc(Cl)c(N2CCOCC2)c1[N+](=O)[O-]` (stereo not given), the “activity change, negative = inhibition” value is -20.3%.

For the compound `O=C(O)CCN=C1CCc2ccccc2N1`, the “activity change, negative = inhibition” value is -16.2%.

For `COC(=O)[C@]1(Cc2ccccc2)N[C@H](CN(C)S(=O)(=O)c2ccc(OC(F)(F)F)cc2)[C@@H]2C(=O)N(Cc3ccccc3)C(=O)[C@@H]21`, the “activity change, negative = inhibition” value is -12.4%.

For the compound `CCn1c2ccccc2c2cc(NC(=O)Nc3ccc([N+](=O)[O-])cc3C)ccc21`, the “activity change, negative = inhibition” value was -19.7%.

Consider `CCOC(=O)c1sc(NC(=O)CSc2n[nH]c(CC)n2)nc1C`, for which the “activity change, negative = inhibition” value is -18.1%.

`Cc1ccc(Sc2cc(N3CCOCC3)nc(-c3ccccc3)n2)cc1`: the “activity change, negative = inhibition” value was -32.1%.

Consider `Cc1nc(SCC(=O)N2CC(=O)Nc3ccccc32)c2c(C)c(C)sc2n1`, for which the “activity change, negative = inhibition” value is 1.58%.

As to `Cc1cc(C)c(-c2csc(NC(=O)CCCc3nc4ccccc4c(=O)[nH]3)n2)c(C)c1`, the Potency was 35.5 µM (active).

Consider `O=C(/C=C/c1ccccc1)Oc1coc(CSc2ncccn2)cc1=O`, for which the “activity change, negative = inhibition” value is -0.374%.

Consider `COc1ccc(N2CCN(C(=O)CNC(=O)c3ccc(Br)o3)CC2)cc1`, for which the “activity change, negative = inhibition” value is -0.595%.

With `Cc1cc(NC(=O)CSCc2nc(-c3cccc(Cl)c3)oc2C)no1`, the “activity change, negative = inhibition” value was -10.7%.

Turning to `Clc1ccccc1-c1cc(COc2ccc3ccccc3c2)no1`, the “activity change, negative = inhibition” value was -19.5%.

On to `Cc1ccccc1-c1nc(CS(=O)(=O)CC(=O)N2CCc3ccccc3C2)c(C)o1`, for which the Potency is 11.2 µM (active).

Turning to `Cc1nn(C)c(Cl)c1CN1CCC(Oc2ccc(C(=O)N3CCCC3)cc2)CC1`, the “activity change, negative = inhibition” value is 35.1%.

As to `Fc1cccc(Cc2noc(CN3CCN(c4cnccn4)CC3)n2)c1`, the “activity change, negative = inhibition” value is 49%.

`O=c1cc(O)nc(SCc2ccccc2Cl)[nH]1`: the Potency is 3.16 µM (active).

As for `Nn1c(SCC(=O)NC(=O)NC2CCCC2)nnc1-c1ccccc1F`, the “activity change, negative = inhibition” value was -17.2%.

In the case of `Cc1nnc(SCC2=C(C(=O)O)N3C(=O)C(NC(=O)Cn4nc(C)c(Cl)c4C)C3SC2)s1` (stereo not given), the “activity change, negative = inhibition” value was 1.18%.

As for `COc1ccc(NC(=O)CSc2nc(C)cs2)cc1`, the “activity change, negative = inhibition” value is -12.6%.

Consider `CC1(c2ccccc2Cl)NC(=O)N(CC(=O)NC(=O)NCc2ccco2)C1=O` (stereo not given), for which the “activity change, negative = inhibition” value is -8.19%.

With `COc1ccc(-n2nnnc2SCC(=O)c2ccc(OC)c(OC)c2)cc1`, the “activity change, negative = inhibition” value is 97.5%.

With `O=C(CSc1nc(O)c(Cc2ccccc2)c(=O)[nH]1)Nc1nc2c(s1)CCCC2`, the “activity change, negative = inhibition” value was -39.3%.

For `CC(=O)C1C(c2ccc(Cl)cc2)NC(=O)NC1(O)C(F)(F)F` (stereo not given), the Potency was 44.7 µM (active).

With `O=C(COc1ccc([N+](=O)[O-])cc1)Nc1cccc(C(=O)Nc2ccccc2C(=O)O)c1`, the “activity change, negative = inhibition” value is 0.212%.

Take `CCN(C(=O)COC(=O)C1CCN(S(=O)(=O)c2ccc(C)c(C)c2)CC1)C1CCS(=O)(=O)C1` (stereo not given): the “activity change, negative = inhibition” value is 114%.

Regarding `CN(CCC1CCOCC1)C(=O)CC1C(=O)NCCN1Cc1cccc(F)c1` (stereo not given), the “activity change, negative = inhibition” value is -3.93%.

As to `COc1ccc(CC(=O)N[C@@H]2c3cc(OC)c(OC)cc3C[C@H]2OCc2ccccc2)cc1`, the “activity change, negative = inhibition” value is 142%.

`O=C(NC1CC1)C1=C[C@H](c2c[nH]c3ccccc23)C[C@H](OCc2ccc(CO)cc2)O1`: the “activity change, negative = inhibition” value was 67.4%.

As for `CCCc1noc2c1/C(=N\O)CCC2`, the “activity change, negative = inhibition” value was -15.6%.

For the compound `COc1cccc(Cn2cc(/C=N/NC(=O)c3cc(O)cc(O)c3)c3ccccc32)c1`, the Potency was 7.94 µM (active).

Turning to `COc1ccccc1C(CNC(=O)c1cccc(S(=O)(=O)Nc2ccc(F)cc2)c1)N(C)C` (stereo not given), the “activity change, negative = inhibition” value was -2.62%.

Turning to `CCN(CC)S(=O)(=O)c1ccc2nc(COC(=O)c3n[nH]c4ccccc34)[nH]c2c1`, the Potency was 22.4 µM (active).

In the case of `O=C(CN1CCCC1)Nc1sc2c(c1C(=O)Nc1ccccc1)CCCC2`, the “activity change, negative = inhibition” value is 10.1%.

With `Cc1ccccc1C(=O)OC1OC(=O)C(Cl)=C1Nc1ccccc1` (stereo not given), the Potency is 6.31 µM (active).

Consider `Cn1nnnc1SCC(=O)Nc1cccc(S(=O)(=O)N2CCCCC2)c1`, for which the “activity change, negative = inhibition” value is -28.9%.

As for `CCOC(=O)c1c(CNCc2ccccc2F)c2sc(C)cc2n1C`, the “activity change, negative = inhibition” value was -10.1%.

Turning to `O=C(OCC1O[C@@H](OC(=O)c2cc(O)c(O)c(O)c2)[C@@H](OC(=O)c2cc(O)c(O)c(O)c2)[C@@H](OC(=O)c2cc(O)c(O)c(O)c2)[C@@H]1OC(=O)c1cc(O)c(O)c(O)c1)c1cc(O)c(O)c(O)c1` (stereo not given in full), the Potency was 1 µM (active).

Take `COc1ccc(CSc2nnnn2-c2ccc(O)cc2)cc1F`: the Potency was 22.4 µM (active).

With `Cc1nn(CC(=O)NCC2CCCO2)c(=O)c2cc3ccccc3n12` (stereo not given), the “activity change, negative = inhibition” value is -8.11%.

Consider `COc1ccc(CSc2nnnn2-c2ccc(C(=O)O)cc2)cc1`, for which the “activity change, negative = inhibition” value is -18.9%.

For `Cc1csc(=O)n1CC(=O)Nc1ccc(S(C)(=O)=O)cc1`, the “activity change, negative = inhibition” value is -12.7%.

Turning to `O=c1cc(CO)oc(C(Nc2cccc(C(F)(F)F)c2)c2ccccn2)c1O` (stereo not given), the “activity change, negative = inhibition” value is -7.84%.

Turning to `Cc1cc(NC(=O)CSCc2ccccc2C)no1`, the “activity change, negative = inhibition” value is -5.58%.

As to `CC(C)(C)C(=O)N(Cc1ccccc1)c1ccccn1`, the “activity change, negative = inhibition” value was -13.5%.

Consider `CCN(CC)S(=O)(=O)c1ccc(CNC(=O)CN2C(=O)NC3(CCc4ccccc43)C2=O)cc1` (stereo not given), for which the “activity change, negative = inhibition” value was 1.91%.
